Measured values reported in PubChem BioAssay (Tox21).
Results filed as inconclusive are left out. A call without a number means that no potency is given here. Active and inactive are the calls of the source. The call rests on the fitted dose curve.

The molecules below were run against Acetylcholinesterase (Homo sapiens) (UniProt P22303) (assay: Acetylcholinesterase (AChE) small molecule antagonists: fluorescence cell-based qHTS assay (AID 1347398; further: nearly all actives have a fitted effect of over 50% in size; further: potency means the concentration at half of the fitted maximal effect)). Conditions: SH-SY5Y cells; Potency: AChE activity; outcome: AChE activity; series mostly up to 115 µM.
Acetylcholinesterase (Homo sapiens), sequence (P22303 whole entry, looked up): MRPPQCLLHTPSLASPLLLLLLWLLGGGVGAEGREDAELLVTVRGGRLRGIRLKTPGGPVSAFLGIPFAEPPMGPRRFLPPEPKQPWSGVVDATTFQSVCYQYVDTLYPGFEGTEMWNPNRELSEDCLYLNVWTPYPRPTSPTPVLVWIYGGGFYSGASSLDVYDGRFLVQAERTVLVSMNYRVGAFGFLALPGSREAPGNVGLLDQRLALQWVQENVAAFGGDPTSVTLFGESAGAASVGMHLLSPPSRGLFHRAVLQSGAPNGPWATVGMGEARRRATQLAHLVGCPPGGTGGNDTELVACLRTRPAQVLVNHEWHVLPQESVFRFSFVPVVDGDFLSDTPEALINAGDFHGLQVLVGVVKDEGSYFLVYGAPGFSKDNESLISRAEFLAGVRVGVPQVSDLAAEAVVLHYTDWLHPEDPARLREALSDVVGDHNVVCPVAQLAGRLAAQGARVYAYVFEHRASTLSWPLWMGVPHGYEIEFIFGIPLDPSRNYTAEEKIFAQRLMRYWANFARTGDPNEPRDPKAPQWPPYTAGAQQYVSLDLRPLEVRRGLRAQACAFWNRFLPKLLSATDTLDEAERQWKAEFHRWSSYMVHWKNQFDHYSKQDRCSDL
Method in brief: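 Endogenous acetylcholinesterase of SH-SY5Y neuroblastoma cells is measured in situ. After overnight attachment and 30 min compound exposure, cells receive acetylthiocholine and Thiolite Green; fluorescence is read after 40 min at room temperature.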
With `CCOC(=O)CC(CC(=O)OCC)(OC(C)=O)C(=O)OCC` the Potency was “inactive”. With `CC1CCc2cc(F)cc3c(=O)c(C(=O)O)cn1c23` (stereo not given) the Potency was “inactive”. In the case of `O=C(O)CN(CC(=O)O)CC(=O)O`, the Potency is reported as “inactive”. In the case of `CCC(C)c1cc(C(C)(C)C)c(O)c(C(C)(C)C)c1` (stereo not given), the Potency is reported as “inactive”. `CC1=NN(c2cc(Cl)c(S(=O)(=O)O)cc2Cl)C(=O)C1N=Nc1ccc(S(=O)(=O)O)cc1` (stereo not given) was tested, and the Potency was “inactive”. `CC(=O)O[C@H](CC(=O)[O-])C[N+](C)(C)C` was tested, and the Potency was “inactive”. With `Cc1cccc(Nc2cc(Cl)nc(SCC(=O)O)n2)c1C` the Potency was “inactive”. In the case of `CC(=O)[O][Al][O]C(C)=O`, the Potency is reported as “inactive”. `COc1ccc(NC(C)=O)cc1` was tested, and the Potency was “inactive”. `CC(=O)N1CCN(c2ccc(OC[C@H]3CO[C@](Cn4ccnc4)(c4ccc(Cl)cc4Cl)O3)cc2)CC1` was tested, and the Potency was 31.7 µM (active). In the case of `O=C1c2ccccc2C(=O)c2cc(S(=O)(=O)O)ccc21`, the Potency is reported as “inactive”. In the case of `O=c1[nH]c2ccccc2n1CCCN1CCN(C(c2ccccc2)c2ccccc2)CC1`, the Potency is reported as “inactive”. `C=Cc1ccccc1` was tested, and the Potency was “inactive”. With `O=CN(CCO)CCO` the Potency was “inactive”. With `O=C1c2c(O)cccc2Cc2cccc(O)c21` the Potency was “inactive”. In the case of `C=CC(=O)OCC(CO)(COCC(COC(=O)C=C)(COC(=O)C=C)COC(=O)C=C)COC(=O)C=C`, the Potency is reported as “inactive”. In the case of `S=c1nccc[nH]1`, the Potency is reported as “inactive”. `CC(C)(C)C(O)/C=C/c1ccc2c(c1)OCO2` (stereo not given) was tested, and the Potency was “inactive”. For `CC1(C)C2=CCCC(C)(C)[C@]23CC[C@H]1C3`, the Potency was “inactive”. `O=c1c(-c2ccc(O)cc2)coc2cc(O)ccc12` was tested, and the Potency was “inactive”. For `CCCCC1(COC(=O)CCC(=O)O)C(=O)N(c2ccccc2)N(c2ccccc2)C1=O`, the Potency was “inactive”. `CN(C)c1ccc(/C=C/c2ccc([N+](=O)[O-])cc2)cc1` was tested, and the activity change, negative = inhibition was 4.62% [at 10.5 µM] (inactive). For `Nc1ccc(O)c(C(=O)O)c1`, the Potency was “inactive”. `CC1(C)O[C@@H]2C[C@H]3[C@@H]4CCC5=CC(=O)C=C[C@]5(C)[C@@]4(F)[C@@H](O)C[C@]3(C)[C@]2(C(=O)CO)O1` was tested, and the Potency was “inactive”. In the case of `CC1(C)CC(N)CC(C)(CN)C1` (stereo not given), the Potency is reported as “inactive”. `Oc1ccccc1C=NCc1ccccc1` was tested, and the Potency was “inactive”. With `CC(C)CCCCCCCOC(=O)c1ccc(C(=O)OCCCCCCCC(C)C)c(C(=O)OCCCCCCCC(C)C)c1` the Potency was “inactive”. With `N[C@@H](C(=O)N[C@@H]1C(=O)N2C(C(=O)O)=C(Cl)CS[C@H]12)c1ccccc1` the activity change, negative = inhibition was 7.33% [at 10.5 µM] (inactive). With `CC[C@@]1(O)C(=O)OCc2c1cc1n(c2=O)Cc2cc3c(CN(C)C)c(O)ccc3nc2-1` the Potency was “inactive”. With `CCC(CO)CO` the Potency was “inactive”. For `CC(C)(C#N)c1cc(Cn2cncn2)cc(C(C)(C)C#N)c1`, the Potency was “inactive”. In the case of `CCOc1ccc2c(c1)C(C)=CC(C)(C)N2`, the Potency is reported as “inactive”. For `CC(C)C(C)(C)C(C)(C)C(C)(C)S`, the Potency was “inactive”. `C[C@H](CCC(=O)O)[C@H]1CC[C@H]2[C@@H]3[C@H](O)C[C@@H]4C[C@H](O)CC[C@]4(C)[C@H]3CC[C@]12C` was tested, and the Potency was “inactive”. With `COc1cc(C(=S)N2CCOCC2)cc(OC)c1OC` the Potency was “inactive”. With `Fc1ccccc1` the Potency was “inactive”. With `O=C(Cl)c1ccc(C(=O)Cl)cc1` the Potency was “inactive”. `CC(c1cc2ccccc2s1)N(O)C(N)=O` (stereo not given) was tested, and the Potency was “inactive”. In the case of `C[C@@H]1CC(=O)NN=C1c1ccc(NN=C(C#N)C#N)cc1`, the Potency is reported as “inactive”. In the case of `C/C=C/C=C/CCCCCCCO`, the Potency is reported as “inactive”.

What follows are molecules tested against Acetylcholinesterase (Homo sapiens) (UniProt P22303) (assay: Acetylcholinesterase (AChE) small molecule antagonists: enzyme-based qHTS assay with human liver microsomes (AID 1347399; further: nearly all actives have a fitted effect of over 60% in size)). Conditions: Potency: qHTS inhibition; outcome: qHTS inhibition; series mostly up to 115 µM.
Method in brief: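 Recombinant human AChE (50 mU/mL in the enzyme mix) and human liver microsomes (0.25 mg/mL final) were preincubated with compound and NADPH (0.25 mg/mL final) for 30 min at 37 C. Acetylthiocholine/DTNB was then added; thiocholine was read colorimetrically after 10 min at room temperature.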
With `CCOC(=O)CC(CC(=O)OCC)(OC(C)=O)C(=O)OCC` the Potency was “inactive”. For `CC1CCc2cc(F)cc3c(=O)c(C(=O)O)cn1c23` (stereo not given), the Potency was “inactive”. With `O=C(O)CN(CC(=O)O)CC(=O)O` the Potency was “inactive”. In the case of `CCC(C)c1cc(C(C)(C)C)c(O)c(C(C)(C)C)c1` (stereo not given), the Potency is reported as “inactive”. `CC1=NN(c2cc(Cl)c(S(=O)(=O)O)cc2Cl)C(=O)C1N=Nc1ccc(S(=O)(=O)O)cc1` (stereo not given) was tested, and the Potency was “inactive”. With `CC(=O)O[C@H](CC(=O)[O-])C[N+](C)(C)C` the Potency was “inactive”. For `Cc1cccc(Nc2cc(Cl)nc(SCC(=O)O)n2)c1C`, the Potency was “inactive”. For `CC(=O)[O][Al][O]C(C)=O`, the Potency was “inactive”. `COc1ccc(NC(C)=O)cc1` was tested, and the Potency was “inactive”. For `CC(=O)N1CCN(c2ccc(OC[C@H]3CO[C@](Cn4ccnc4)(c4ccc(Cl)cc4Cl)O3)cc2)CC1`, the Potency was “inactive”. For `O=C1c2ccccc2C(=O)c2cc(S(=O)(=O)O)ccc21`, the Potency was “inactive”. In the case of `O=c1[nH]c2ccccc2n1CCCN1CCN(C(c2ccccc2)c2ccccc2)CC1`, the Potency is reported as “inactive”. `C=Cc1ccccc1` was tested, and the Potency was “inactive”. With `O=CN(CCO)CCO` the Potency was “inactive”. `O=C1c2c(O)cccc2Cc2cccc(O)c21` was tested, and the Potency was “inactive”. With `C=CC(=O)OCC(CO)(COCC(COC(=O)C=C)(COC(=O)C=C)COC(=O)C=C)COC(=O)C=C` the Potency was “inactive”. For `S=c1nccc[nH]1`, the Potency was “inactive”. In the case of `CC(C)(C)C(O)/C=C/c1ccc2c(c1)OCO2` (stereo not given), the Potency is reported as “inactive”. `CC1(C)C2=CCCC(C)(C)[C@]23CC[C@H]1C3` was tested, and the Potency was “inactive”. With `O=c1c(-c2ccc(O)cc2)coc2cc(O)ccc12` the Potency was “inactive”. `CCCCC1(COC(=O)CCC(=O)O)C(=O)N(c2ccccc2)N(c2ccccc2)C1=O` was tested, and the Potency was “inactive”. For `CN(C)c1ccc(/C=C/c2ccc([N+](=O)[O-])cc2)cc1`, the activity change, negative = inhibition was 1.54% [at 10.5 µM] (inactive). `Nc1ccc(O)c(C(=O)O)c1` was tested, and the Potency was “inactive”. `CC1(C)O[C@@H]2C[C@H]3[C@@H]4CCC5=CC(=O)C=C[C@]5(C)[C@@]4(F)[C@@H](O)C[C@]3(C)[C@]2(C(=O)CO)O1` was tested, and the Potency was “inactive”. With `CC1(C)CC(N)CC(C)(CN)C1` (stereo not given) the Potency was “inactive”. For `Oc1ccccc1C=NCc1ccccc1`, the Potency was “inactive”. With `CC(C)CCCCCCCOC(=O)c1ccc(C(=O)OCCCCCCCC(C)C)c(C(=O)OCCCCCCCC(C)C)c1` the Potency was “inactive”. In the case of `N[C@@H](C(=O)N[C@@H]1C(=O)N2C(C(=O)O)=C(Cl)CS[C@H]12)c1ccccc1`, the activity change, negative = inhibition is reported as -5.46% [at 10.5 µM] (inactive). In the case of `CC[C@@]1(O)C(=O)OCc2c1cc1n(c2=O)Cc2cc3c(CN(C)C)c(O)ccc3nc2-1`, the Potency is reported as “inactive”. In the case of `CCC(CO)CO`, the Potency is reported as “inactive”. For `CC(C)(C#N)c1cc(Cn2cncn2)cc(C(C)(C)C#N)c1`, the Potency was “inactive”. For `CCOc1ccc2c(c1)C(C)=CC(C)(C)N2`, the Potency was “inactive”. In the case of `CC(C)C(C)(C)C(C)(C)C(C)(C)S`, the Potency is reported as “inactive”. `C[C@H](CCC(=O)O)[C@H]1CC[C@H]2[C@@H]3[C@H](O)C[C@@H]4C[C@H](O)CC[C@]4(C)[C@H]3CC[C@]12C` was tested, and the Potency was “inactive”. With `COc1cc(C(=S)N2CCOCC2)cc(OC)c1OC` the Potency was “inactive”. With `Fc1ccccc1` the Potency was “inactive”. With `O=C(Cl)c1ccc(C(=O)Cl)cc1` the Potency was “inactive”. In the case of `CC(c1cc2ccccc2s1)N(O)C(N)=O` (stereo not given), the Potency is reported as “inactive”. In the case of `C[C@@H]1CC(=O)NN=C1c1ccc(NN=C(C#N)C#N)cc1`, the Potency is reported as “inactive”. `C/C=C/C=C/CCCCCCCO` was tested, and the Potency was “inactive”.
